From PubChem BioAssay
An excerpt weighted towards active compounds, which were near 11% of everything screened.
PNC assembly inh: perinucleolar compartment assembly inhibition | PC3M PTB-GFP, PNC prevalence imaging, 16 h; stronger effect = lower value | activity change (PNC), negative = inhibition, % at 10 µM | actives 3.1% (n = 140,000);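 active = readout at or below -70, meaning at least 70% loss of cells showing the perinucleolar compartment, a nuclear body marking cancer cells; inconclusive = readout between -30 and a set limit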;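 note: plate controls were DMSO wells for no effect and camptothecin positive control wells for full effect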
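Compounds are pinned in duplicate onto adhered PC3M cells stably expressing GFP-tagged PTB and incubated 16 h at 37 C. Cells are then fixed, nuclei stained with Hoechst, and PNC-positive cells counted.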
ALDH1A1 block: ALDH1A1 (human) enzyme inhibition | actives 7.3% (n = 220,000) | Potency, µM (doses to about 75.3 µM), for the others: at the top dose activity, negative = inhibition, hits mostly inhibitors | Purified ALDH1A1, NADH fluorescence, propionaldehyde substrate | P00352;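 note: potency is the fitted concentration of half-maximal effect; plate controls were no enzyme wells and a reference inhibitor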
Target sequence (P00352 whole entry, looked up): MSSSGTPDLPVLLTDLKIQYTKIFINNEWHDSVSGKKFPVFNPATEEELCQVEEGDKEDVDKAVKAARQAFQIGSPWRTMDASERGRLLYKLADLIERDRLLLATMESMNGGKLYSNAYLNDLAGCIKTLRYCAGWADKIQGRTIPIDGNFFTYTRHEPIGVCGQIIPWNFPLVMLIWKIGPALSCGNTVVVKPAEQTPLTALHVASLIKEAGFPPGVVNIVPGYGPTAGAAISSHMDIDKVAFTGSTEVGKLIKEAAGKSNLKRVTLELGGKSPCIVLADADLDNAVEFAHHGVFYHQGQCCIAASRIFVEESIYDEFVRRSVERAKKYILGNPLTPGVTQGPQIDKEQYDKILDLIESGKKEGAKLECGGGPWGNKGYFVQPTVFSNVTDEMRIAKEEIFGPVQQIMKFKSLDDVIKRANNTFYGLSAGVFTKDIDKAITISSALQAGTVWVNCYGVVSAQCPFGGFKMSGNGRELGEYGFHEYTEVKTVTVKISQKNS
IMPase Li cell: IMPase inhibition in cells with lithium potentiation; actives 0.35% (n = 210,000); CHO-M1 cells, IP1 TR-FRET (IP-One), carbachol + lithium; Potency, µM (doses to about 59.4 µM), for the others: at the highest dose activity, negative = IMPase inhibition, hits mostly inhibitors; active = well fitted inhibition curve with a large enough effect; inconclusive = small, poorly fitted or top-dose-only effect; inactive = no such curve, though single readings can be large or run the other way;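 note: IP1 builds up when IMPase is blocked and the TR-FRET signal falls; potency is the fitted concentration of half-maximal effect; plate controls were basal vehicle for no effect and high inhibitor control for full effect; nearly all actives have a fitted effect of over 50% in size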
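Steps: plate 2000 CHO-M1 cells per well and culture 16–30 h; add compound and lithium; incubate 30 min, 37C; add d2-IP1 tracer and Eu cryptate anti-IP1 antibody in lysis buffer; read after 10 min at room temperature.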
IMPase cell inh: IMPase inhibition in cells; P97697; CHO-M1 cells, IP1 accumulation, HTRF TR-FRET ratio; inhibition (IP1 accumulation), % at 46.1 µM; 120,000 tested, under 10 active; active = well fitted curve in the direction sought with a large enough effect in the signal ratio, not every such curve was filed as active; inconclusive = small, poorly fitted or top-dose-only effect, or a change in a side signal; inactive = no such curve, though single readings can be large or run the other way; the % refers to the signal ratio;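 note: cells stimulated with carbachol in lithium chloride buffer; plate controls were DMSO basal wells for no effect and reference inhibitor wells for full effect; higher means more IMPase inhibition seen as more IP1 and lower FRET ratio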
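Seeded CHO-M1 cells were dosed with compound at up to 46 uM, stimulated with carbachol for 30 min, then lysed in IP-One detection reagents. Higher IP1 lowers the TR-FRET signal.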
HPGD inh: inhibitors of human 15-hydroxyprostaglandin dehydrogenase (HPGD). P15428. purified HPGD, NADH fluorescence kinetic, PGE2 substrate. Potency, µM, for the others: at the top dose activity change, negative = inhibition, hits mostly inhibitors. actives 4.3% (n = 150,000); note: potency is the fitted concentration of half-maximal effect
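NADH formation kinetics: reaction with 30 uM PGE2 and 1 mM NAD+ (final), 20 nM enzyme, Tris-HCl pH 8 with Tween 20, after 15 min compound preincubation at room temperature. Fluorescence change, last versus first of five reads.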
Numbers without * were called inactive; ? = inconclusive; . = no result given; [ ] = dose if it differs, or a comment. Unless noted, calls come from the whole dose curve; as a rule, active = well fitted inhibition curve with a large enough effect (not every such curve was filed as active); inconclusive = small, poorly fitted or top-dose-only effect, or another doubt; inactive = no such curve, though single readings can be large or run the other way. Unless noted, % is set by controls: 0 for no effect and ±100 for the full control effect.

SMILES | PNC assembly inh | ALDH1A1 block | IMPase Li cell | IMPase cell inh | HPGD inh
CN1CCN(CC(=O)Nc2ccc([N+](=O)[O-])cc2Br)CC1 | . | 7% | 5% | . | .
CCCn1c(-c2ccc(F)cc2)nc2c(NC(C)CN(C)C)nc(C)nc21 (configuration not stated) | . | ? | 3% | . | -27%
CN(C)c1ccc(N=NS(=O)(=O)O)cc1 | . | 10µM* | 26% | . | -16%
NC(=O)CSc1ncnc2c1oc1ccccc12 | 24 | ? | 13µM* | ? | -29%
CCC/C=C(\CCC)C(NS(=O)(=O)c1ccc(Cl)cc1)c1ccccc1 (configuration not stated) | . | -3% | 4% | . | -8%
CCCOC(=O)CSC1=C(C#N)C(c2ccccc2OC)C(C#N)C(=O)N1 (configuration not stated) | -97* | -12% | 24%[38.3 µM] | -9 | -14%
CCOc1ccc(NC(=O)c2cc3c(C)nn(-c4ccccc4)c3s2)cc1 | . | . | . | 2 | .
CC(C)O/C(=N\S(=O)(=O)c1ccc(Cl)cc1)c1ccccc1 | ? | -2% | 31%[38.3 µM] | 3 | -9%
CCc1cc2c(SCC(=O)Nc3cc(C)on3)ncnc2s1 | . | 11% | 3% | . | .
N=C(N)[C@H](N=Nc1ccccc1)C(N)=O | . | -8%[13.5 µM] | 4% | . | 0%
COc1ccc(Cl)cc1NC(=S)NCCc1ccc(S(N)(=O)=O)cc1 | . | 6.3µM* | . | . | .
CCN(CC)S(=O)(=O)N1CCC(C(=O)NCCN2CCOCC2)CC1 | -7 | 10µM* | -11%[38.3 µM] | 0 | -15%
Cc1ccc(S(C)(=O)=O)cc1S(=O)(=O)Nc1cccc(Cl)c1 | -112* | -1% | -1% | . | 1%
CCOc1cccc(-c2nnc3sc(C4CCCCC4)nn23)c1 | ? | 25µM* | 2%[38.3 µM] | -3 | 32µM*
COC(=O)c1cccc(NC(=O)CCc2ccccc2)c1 | -28 | 25µM* | 13% | . | 25µM*
C=CCOc1ccc(CNc2nccs2)cc1OCC | 74 | ? | 4% | 9 | -19%
COC(=O)C[C@H]1c2ccccc2[C@H]2C(=C[C@@H](C)[C@H]3C(=O)N(O)C(=O)[C@H]32)N1C(=O)OC | . | -17%[13.5 µM] | 1% | . | -10%
c1ccc(Cc2nnc(N3CCCCC3)c3ccccc23)cc1 | . | -8% | 0% | . | .
COc1ccccc1N1CCN(C(CNS(=O)(=O)c2cc(F)ccc2F)c2cccnc2)CC1 (configuration not stated) | 3 | 20µM* | 7% | . | -10%
CCOC(=O)Cc1csc(NC(=O)NC2(C(F)(F)F)Oc3ccccc3O2)n1 | -7 | -16% | -14%[38.3 µM] | 5 | 35µM*
CCOC(=O)c1cc(-c2ccccc2)sc1NC(=O)COC(=O)c1ccc(Cl)c(S(N)(=O)=O)c1 | . | ? | 13µM* | . | .
CCSc1nnc(-c2ccccc2SC)o1 | . | ? | 11µM* | . | .
COc1ccccc1OC(C)C(=O)NNC(=S)NC1CCCC1 (configuration not stated) | . | -18% | 12% | . | .
Cc1ccc(C)n1-c1ccc(C(=O)N/N=C/c2ccncc2)cc1 | . | 18µM* | 0% | . | .
Clc1ccc(-c2c[n+](Cc3ccc(Cl)c(Cl)c3)c3n2CCC3)cc1 | 29 | 10% | 9% | 15 | 6%
SMILES | PNC assembly inh | ALDH1A1 block | IMPase Li cell | IMPase cell inh | HPGD inh
OCC(O)C(O)C(O)CO (configuration not stated) | . | 1% | -4% | . | -7%
COc1cc2c(cc1OC)C(c1ccc(N)cc1)=NNC(=O)C2 | . | -8% | -21% | 1 | -20%
CN1CCC2(CC1)CCN(C(=O)c1cc(C(F)(F)F)cc(C(F)(F)F)c1)CC2 | . | 6% | 9% | . | -9%
COc1ccc2nc(NC(=O)CSc3nnc(N)s3)sc2c1 | ? | 2% | -3% | 5 | -12%
CCCCn1c(SCc2ccc(C(=O)OC)o2)nc2cc(S(N)(=O)=O)ccc21 | -19 | 25µM* | 5%[38.3 µM] | 7 | -25%
CC(C)(C)c1cc(Cc2ccccc2)[nH]n1 | 24 | 3% | 4%[38.3 µM] | -9 | 20µM*
O=C(C1COc2ccccc2O1)N1CCc2ccccc2C1 (configuration not stated) | ? | ? | 5% | -11 | 7.1µM*
Cc1ccc(/C=N/OC(=O)c2nn(C)cc2Cl)cc1 | . | 2% | -11% | . | .
O=c1[nH]c2ccc(S(=O)(=O)N3CCCCC3)cc2o1 | -29 | -1% | 3% | 2 | 0%
COc1ccc(Oc2nnnn2-c2ccccc2)cc1 | ? | 7.9µM* | -6% | -4[0.369 µM] | -7%
Cc1ccc(C(=O)NCc2nnc(SCC(=O)Nc3sc4c(c3C#N)CCCC4)n2C)cc1 | -6 | 14µM* | 1%[38.3 µM] | 8 | -33%
O=S(=O)(c1ccccc1)c1ccccc1/C=N\O | -96* | -1% | 16%[38.3 µM] | 5 | -27%
COc1ccc(-c2noc(CCC(=O)N3CCC(C)CC3)n2)cc1 | -29 | ? | 8%[38.3 µM] | -4 | 5µM*
Cn1c(=O)c2c(ncn2CC(=O)Nc2cc(Cl)cc(Cl)c2)n(C)c1=O | . | . | . | -9 | .
Cc1ccc(C(=O)NC(=S)Nc2ccccc2C(F)(F)F)cc1 | ? | 13µM* | . | ? | .
Cn1c(=O)[nH]c(=O)c2c1nc(Br)n2CCC(=O)c1ccccc1 | -5 | 3.5µM* | -7%[38.3 µM] | 3 | -9%
CCCCSc1nc2c(c(=O)[nH]1)CCC2 | 35 | -12% | 10%[38.3 µM] | 4 | 28µM*
Cc1ccc(SCCC(=O)N2CCCC2)cc1 | ? | ? | 50%[38.3 µM] | 4 | 14µM*
COc1ccccc1CCn1c(=O)c(-c2cccs2)nc2cncnc21 | . | ? | 1% | . | .
CC(=O)N1CCC2(CC1)CN(C(=O)Nc1cccc(C#N)c1)C2 | . | 2% | -3% | . | -4%
COC(=O)N[C@H](CC(C)=O)c1ccccc1 | -99* | 5% | -4% | . | -8%
O=C(O)CC[C@@H](C(=O)O)N1C(=O)[C@@H]2[C@@H]3CC[C@H](C3)[C@@H]2C1=O | . | 6%[13.5 µM] | -3% | . | -2%
